SMILES strings stand for the structures. Compounds without any hit were thinned out: in the full panel of roughly 83,000, 20% have a hit.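 Activity criterion: percent growth below 10, measured after cells in 96-well plates were exposed to a single compound concentration for 48 hours.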 Values without a mark were called inactive. Calls of active or inactive are those of the source.

Test systems include NCI-H23 lung; NCI-H226 lung; HOP-62 NSCLC; NCI-H460 lung; HOP-92 NSCLC; NCI-H522 lung; A549/ATCC NSCLC; 786-0 renal; COLO 205 colon; DU-145 prostate; K-562 leukemia; MALME-3M melanoma; MDA-MB-231 breast; RXF 393 renal; SF-268 CNS; SF-295 CNS; SF-539 CNS; UACC-257 melanoma; M14 melanoma.
Experiment in all cases: NCI-60 one-dose screen, 48 h (100 = growth as untreated, 0 = no growth, -100 = all killed)
Common to all, as to settings: 10 µM unless noted

In the case of `Cc1nc2ccc(Nc3nc(Cl)nc(N4CCOCC4)n3)cc2n1Cc1ccccc1`, the growth was 16.5% in the test on NCI-H23 lung; 82.5% in the test on NCI-H226 lung; 50.1% in the test with HOP-62 NSCLC; 91.3% in the test with NCI-H460 lung; 36.1% in the test with HOP-92 NSCLC; -38.6% (active) in the test on NCI-H522 lung. The growth was 92% with A549/ATCC NSCLC; 68.3% in the test with 786-0 renal; 100% with COLO 205 colon; 94.2% in the test with DU-145 prostate; 25.7% in the test with K-562 leukemia; 96.8% in the test on MALME-3M melanoma. Also, the growth in the test with MDA-MB-231 breast was 64.4%; in the test with RXF 393 renal, 65.1%; in the test on SF-268 CNS it was 77%; with SF-295 CNS, 87.3%; in the test on SF-539 CNS, 84.7%; in the test on UACC-257 melanoma, 104%. In addition, the growth with M14 melanoma was 103%.

`C=CCOc1c(Br)cc(Br)cc1Br`: the growth in the test on NCI-H23 lung was 53.1%; with NCI-H226 lung, 81.5%; in the test on HOP-62 NSCLC, 58.6%; in the test with NCI-H460 lung, 38.5%; with HOP-92 NSCLC, 90.6%; with NCI-H522 lung it was 27.6%. Also, the growth with A549/ATCC NSCLC is 59.7%; in the test with 786-0 renal it was 102%; with COLO 205 colon it was 103%; in the test with DU-145 prostate it was 81.8%; in the test with K-562 leukemia, 52.2%; in the test with MDA-MB-231 breast, 44.6%. Further, the growth in the test with RXF 393 renal was 76.9%; in the test with SF-268 CNS, 68.7%; in the test with SF-539 CNS, 45.4%; with UACC-257 melanoma, 79%; in the test with M14 melanoma, 73.5%.

Turning to `NC(=O)c1noc(C(=O)c2ccccc2)c1N`, the growth with NCI-H23 lung is 101%; in the test on NCI-H226 lung, 89.8%; with HOP-62 NSCLC it was 114%; in the test with NCI-H460 lung, 102%; in the test on NCI-H522 lung, 80.4%; in the test with A549/ATCC NSCLC, 89.1%. Besides, the growth with 786-0 renal was 97.9%; in the test on COLO 205 colon, 111%; with DU-145 prostate, 104%; in the test on K-562 leukemia, 89.5%; with MALME-3M melanoma, 101%; in the test with MDA-MB-231 breast, 109%. In addition, the growth with RXF 393 renal is 96.2%; in the test on SF-268 CNS, 98.4%; in the test on SF-295 CNS it was 98.9%; in the test on SF-539 CNS, 107%; with UACC-257 melanoma, 102%; with M14 melanoma it was 110%.

For `CN(C)CCOc1nc2c3cccnc3cc(-c3cccc(Cl)c3)c2c2ncccc12`, the growth is 31.2% with NCI-H23 lung; 40.5% in the test on NCI-H226 lung; 44.4% in the test on HOP-62 NSCLC; -49.8% (active) in the test with NCI-H460 lung; 42.7% in the test with HOP-92 NSCLC; 34.1% in the test with NCI-H522 lung. The growth is 22% in the test on A549/ATCC NSCLC; 21.8% in the test with 786-0 renal; -65.4% (active) with COLO 205 colon; 14.3% in the test with DU-145 prostate; -21% (active) in the test with K-562 leukemia; -90.4% (active) with MALME-3M melanoma. Also, the growth is -11.5% (active) in the test with MDA-MB-231 breast; -87.4% (active) in the test on RXF 393 renal; 27.4% in the test with SF-268 CNS; 27.9% with SF-295 CNS; 36.3% with SF-539 CNS; -57.5% (active) in the test with UACC-257 melanoma. Moreover, the growth in the test with M14 melanoma is -82.1% (active).

As for `O=[N+]([O-])c1ccccc1CN1CCCCC1`, the growth is 92.8% in the test with NCI-H23 lung; 112% with NCI-H226 lung; 107% with HOP-62 NSCLC; 116% in the test with NCI-H460 lung; 89.7% in the test on HOP-92 NSCLC; 110% with NCI-H522 lung. Besides, the growth was 106% with A549/ATCC NSCLC; 111% with 786-0 renal; 111% in the test with COLO 205 colon; 136% with K-562 leukemia; 121% with MALME-3M melanoma; 105% in the test with MDA-MB-231 breast. In addition, the growth with RXF 393 renal is 104%; in the test on SF-268 CNS, 112%; in the test with SF-295 CNS it was 112%; with SF-539 CNS it was 104%; in the test with UACC-257 melanoma it was 110%; with M14 melanoma, 114%.

As to `C#CC[C@@H]1C[C@]2(C)[C@H]3CC=C4[C@H]5[C@@H](C)[C@H](C)CC[C@]5(C(=O)NCCCCN)CC[C@@]4(C)[C@]3(C)CC[C@H]2C(C)(C)[C@H]1OC(C)=O`, the growth with NCI-H23 lung was 94.8%; in the test with NCI-H226 lung, 87.1%; in the test on HOP-62 NSCLC, 89.2%; in the test on NCI-H460 lung it was 1.45% (active); with HOP-92 NSCLC, 44.1%; in the test on NCI-H522 lung it was 81.7%. The growth in the test with A549/ATCC NSCLC was 72.6%; in the test on 786-0 renal it was 79.9%; in the test on COLO 205 colon it was 6.68% (active); in the test on DU-145 prostate, 58.6%; with K-562 leukemia it was -26.6% (active); with MALME-3M melanoma, 98.9%. Further, the growth with MDA-MB-231 breast was 39.5%; in the test on RXF 393 renal, 56.4%; with SF-268 CNS, 69.8%; in the test on SF-539 CNS, 84.7%; with UACC-257 melanoma, 115%; in the test with M14 melanoma, 66.6%.

As to `O=C(CN1CCN(c2ccccc2)CC1)N1CCN(c2nnc(-c3ccc(Cl)cc3)c(-c3ccc(Cl)cc3)n2)CC1`, the growth in the test with NCI-H23 lung is 82.3%; with NCI-H226 lung, 68%; with HOP-62 NSCLC, 66%; in the test on NCI-H460 lung, 47.9%; in the test with HOP-92 NSCLC, 71.3%; with NCI-H522 lung, 59.7%. Besides, the growth in the test with A549/ATCC NSCLC was 54.8%; in the test on 786-0 renal, 40.1%; in the test with COLO 205 colon it was 51%; in the test with DU-145 prostate, 76%; in the test on K-562 leukemia, 22.4%; in the test on MALME-3M melanoma it was 126%. Further, the growth in the test on MDA-MB-231 breast was 76.4%; with RXF 393 renal, 49.9%; in the test on SF-268 CNS, 65.2%; in the test on SF-539 CNS, 60.2%; in the test with UACC-257 melanoma, 61.6%; with M14 melanoma it was 69.5%.

Consider `Nc1ccc(C(OC(=O)c2cc3ccccc3c(Cc3c(O)c(C(=O)OC(c4ccc(N)cc4)(c4ccc(N)cc4)c4ccc(N)cc4)cc4ccccc34)c2O)(c2ccc(N)cc2)c2ccc(N)cc2)cc1`, for which the growth with NCI-H23 lung was 9.92% (active); with NCI-H226 lung it was 30.8%; with HOP-62 NSCLC, 6.24% (active); with NCI-H460 lung, 1.82% (active); in the test with HOP-92 NSCLC, -6.69% (active); with NCI-H522 lung, 9.97% (active). For the same molecule, the growth in the test with A549/ATCC NSCLC was 10.7%; with 786-0 renal, 23.5%; with COLO 205 colon, -83.7% (active); in the test with DU-145 prostate, 21.9%; in the test on K-562 leukemia it was 7.72% (active); in the test with MALME-3M melanoma it was 5.78% (active). Moreover, the growth is -9.83% (active) in the test on MDA-MB-231 breast; 28% with RXF 393 renal; 24.6% in the test with SF-268 CNS; 10.3% in the test with SF-539 CNS; 6.17% (active) in the test on UACC-257 melanoma; 14.9% in the test with M14 melanoma.

On to `COc1cc(C)c2c(=O)c3c(oc2c1)C(=O)c1c(O)c(OC)cc(O)c1C3=O`, for which the growth was -2.42% (active) in the test on NCI-H23 lung; 30.7% in the test on NCI-H226 lung; 25.7% in the test with HOP-62 NSCLC; 1.04% (active) in the test with NCI-H460 lung; -32% (active) with HOP-92 NSCLC; -48.3% (active) with NCI-H522 lung. Moreover, the growth was 7.31% (active) in the test with A549/ATCC NSCLC; 20% with 786-0 renal; 109% in the test on COLO 205 colon; 26.8% with DU-145 prostate; -23.8% (active) with K-562 leukemia; -23.8% (active) in the test with MALME-3M melanoma. Besides, the growth is -0.877% (active) with MDA-MB-231 breast; 13.1% with RXF 393 renal; 21.5% in the test on SF-268 CNS; 25.7% in the test on SF-295 CNS; 5.8% (active) with SF-539 CNS; 54% with UACC-257 melanoma. Further, the growth in the test with M14 melanoma is 19.3%.

`Cc1cc(C)cc(CCCCCCCCCCCCCCCCCC(=O)O)c1`: the growth in the test with NCI-H23 lung is 104%; in the test on NCI-H226 lung, 111%; in the test on HOP-62 NSCLC it was 107%; with NCI-H460 lung, 113%; in the test with HOP-92 NSCLC it was 116%; in the test on NCI-H522 lung it was 92%. In addition, the growth is 96.6% in the test on A549/ATCC NSCLC; 99.5% in the test on 786-0 renal; 113% with COLO 205 colon; 108% with DU-145 prostate; 115% in the test with K-562 leukemia; 108% with MALME-3M melanoma. Besides, the growth in the test with MDA-MB-231 breast is 120%; in the test with RXF 393 renal it was 107%; in the test with SF-268 CNS it was 103%; with SF-539 CNS, 106%; in the test with UACC-257 melanoma, 106%; in the test with M14 melanoma it was 98%.

The values above are taken from PubChem BioAssay (NCI).
